A selection: hits, their analogues and other compounds. The true share with any hit is near 1.9%.
HTR5A inv ag – counter-screen for OPRM1-OPRD1 inverse agonists: human HTR5A inverse agonism; HTR5A cell line, luminescence; inhibition, % at 9.3 µM; 0.083% of 340,000 active; in the data active = inhibition mostly above about 23%, no sharp cut-off; inactive = mostly below about 18%
MsrA inhibitor – inhibitors of bovine MsrA | AID 651718 | 0.75% of 360,000 active | purified bovine MsrA, absorbance read-out | inhibition, % at 15.5 µM; in the data active = inhibition above about 4.5%
OPRM1-OPRD1 inv – inverse agonists of human mu-delta opioid receptor heterodimerization. 0.21% of 340,000 active. inhibition, % at 9.3 µM. cell-based MOR-DOR heterodimer luminescence, inverse agonism. P35372+P41143. AID 504357; in the data active = inhibition above about 22%, passing the limit was not always enough
Target sequence (P35372 whole entry, looked up): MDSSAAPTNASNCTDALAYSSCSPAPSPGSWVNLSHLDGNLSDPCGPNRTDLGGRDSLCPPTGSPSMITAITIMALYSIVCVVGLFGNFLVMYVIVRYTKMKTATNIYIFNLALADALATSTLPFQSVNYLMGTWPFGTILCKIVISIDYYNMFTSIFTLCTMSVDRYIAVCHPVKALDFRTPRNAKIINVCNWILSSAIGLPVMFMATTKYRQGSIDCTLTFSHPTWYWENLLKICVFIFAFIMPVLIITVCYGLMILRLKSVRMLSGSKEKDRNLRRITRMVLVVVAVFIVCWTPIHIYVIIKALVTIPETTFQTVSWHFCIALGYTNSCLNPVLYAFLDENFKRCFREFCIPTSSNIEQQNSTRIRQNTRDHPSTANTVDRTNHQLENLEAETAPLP
Target sequence (P41143 whole entry, looked up): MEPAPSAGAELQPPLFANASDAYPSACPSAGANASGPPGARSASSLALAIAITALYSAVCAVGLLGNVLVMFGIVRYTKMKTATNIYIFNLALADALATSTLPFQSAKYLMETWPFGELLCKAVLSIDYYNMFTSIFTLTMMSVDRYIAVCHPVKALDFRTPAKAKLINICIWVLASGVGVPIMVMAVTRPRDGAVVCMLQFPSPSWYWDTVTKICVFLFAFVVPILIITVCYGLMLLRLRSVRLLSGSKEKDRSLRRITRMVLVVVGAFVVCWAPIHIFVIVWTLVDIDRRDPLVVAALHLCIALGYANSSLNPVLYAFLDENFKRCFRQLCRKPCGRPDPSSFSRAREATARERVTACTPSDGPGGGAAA
HTR5A ag – HTR5A agonism, opioid heterodimer counter-screen | HTR5A agonist assay, luminescence, cell-based | activation, % at 9.3 µM | 0.61% of 340,000 active | P47898; in the data active = activation mostly above about 9.5%, no sharp cut-off; inactive = mostly below about 7.6%
MOR-DOR ag – agonists of human mu-delta opioid receptor heterodimerization. P35372+P41143. cells, OPRM1-OPRD1 heterodimerization, luminescence. activation, % at 9.3 µM. 0.3% of 340,000 active. AID 504326
MsrA act – bovine methionine sulfoxide reductase A activation | purified bovine MsrA, absorbance read-out | activation, % at 10.6 µM | 0.3% of 360,000 active | AID 602163; in the data active = activation above about 7.5%
MOR-DOR ag conf – confirmation of human OPRM1-OPRD1 heterodimerization agonists; activation, % at 9.3 µM; 45% of 830 active; shares compounds with MOR-DOR ag; cells, MOR-DOR heterodimerization, luminescence complementation
HTR5A ag counter – counter-screen for OPRM1-OPRD1 agonists: human HTR5A agonism | activation, % at 9.3 µM | 8% of 830 active | shares compounds with MOR-DOR ag | HTR5A agonist counterscreen, cell luminescence; in the data active = activation above about 17%
Each line names hits and unclear results; the compound was inactive in the other large screens (follow-up assays come after a bar, where shown). Cut-off read from the data, not from the text of the source, unless noted: active = activation above about 18%; inactive = the rest.

C/C(=C\c1ccccc1)CN1CCN(c2cccc(Cl)c2)CC1	none
CC(=O)C1=C(C)NC(=S)NC1c1ccccc1 (stereo not given)	none (no result: HTR5A inv ag, OPRM1-OPRD1 inv, HTR5A ag, MOR-DOR ag, MsrA act)
C/C(=N\NC(=O)c1cccc(S(=O)(=O)Nc2cccc(Cl)c2)c1)c1cccs1	MOR-DOR ag 20 | MOR-DOR ag conf inactive | HTR5A ag counter inactive
Cc1ccc(NC(=O)c2ncn(CCCN[C@H](C)c3cccc4ccccc34)n2)cc1C	MOR-DOR ag 85 | MOR-DOR ag conf 56 | HTR5A ag counter inactive
O=C(Nc1ccccc1)OC[C@@H]1CSCCS(=O)(=O)N1	none (no result: HTR5A inv ag, OPRM1-OPRD1 inv, HTR5A ag, MOR-DOR ag, MsrA act)
CCN(c1ccccc1)S(=O)(=O)c1cc(C(=O)NCC(c2ccc(OC)cc2)N(C)C)ccc1C (stereo not given)	MOR-DOR ag 20 | MOR-DOR ag conf inactive | HTR5A ag counter inactive
CCn1c(N2CCN(C(=S)NCC(C)C)CC2)nc2ccccc21	none
Cc1ccsc1/C=N/NC(=O)CNC(=O)c1ccco1	none
CN(C)C(/C=C/Nc1ccccc1F)=C(C#N)C#N	none
COc1ccccc1NS(=O)(=O)c1cccc(C(=O)NCC(c2ccccc2OC)N2CCCC2)c1 (stereo not given)	none
CCN(CC)c1ccc(/C=N/NC(=O)c2ccco2)c(O)c1	none
Cc1ccc(NC(=O)CNC(=O)c2sc3ccccc3c2Cl)nc1	MOR-DOR ag 26 | MOR-DOR ag conf inactive | HTR5A ag counter inactive
Cc1ccccc1/C=N/Nc1ccnc2cc(Cl)ccc12	MOR-DOR ag 21 | MOR-DOR ag conf 22 | HTR5A ag counter inactive
Cc1ccc(/C=N/NC(=O)c2cccc(S(=O)(=O)Nc3cccc(Cl)c3)c2)o1	MOR-DOR ag 19 | MOR-DOR ag conf 22 | HTR5A ag counter inactive
Cc1ccc(Cn2ccc(=O)c(OCc3c(Cl)cccc3Cl)c2C)cc1	MOR-DOR ag 28 | MOR-DOR ag conf inactive | HTR5A ag counter 24
COc1cccc(-c2nn(-c3ccccc3)cc2CN(C)C(C)c2ccncn2)c1 (stereo not given)	MOR-DOR ag 25 | MOR-DOR ag conf inactive | HTR5A ag counter inactive
O=C(OCc1ccccc1)N1CCC2CC1c1cc(Cl)ccc12 (stereo not given)	none
COc1ccccc1CCn1cnc(-c2ccc(F)cc2)c1CC(C)C	none (no result: HTR5A inv ag, OPRM1-OPRD1 inv, HTR5A ag, MOR-DOR ag, MsrA act)
c1ccc(Nc2ccc(NCCc3c[nH]c4ccccc34)cc2)cc1	none (no result: HTR5A inv ag, OPRM1-OPRD1 inv, HTR5A ag, MOR-DOR ag, MsrA act)
CC1(C)C=C(c2ccc(C=O)s2)CC(C)(C)N1	none
COc1cccc(C(=O)N[C@@H](Cc2cccnc2)C(=O)N2CCC[C@H]2C(=O)NCc2ccccc2)c1	none (no result: HTR5A inv ag, OPRM1-OPRD1 inv, HTR5A ag, MOR-DOR ag, MsrA act)
CCOC(=O)C1(CCOc2ccccc2)CCN(Cc2cccc(OC)c2O)CC1	none
COc1cc(CNC(C)c2ccccc2)cc(Cl)c1OCC(=O)Nc1ccccc1 (stereo not given)	MOR-DOR ag 21 | MOR-DOR ag conf inactive | HTR5A ag counter inactive
Cc1ccc(NC(=O)/C(C#N)=C/c2cccs2)c(C)c1	none
CC(OC(=O)c1n[nH]c2ccccc12)C(=O)Nc1ccccc1[N+](=O)[O-] (stereo not given)	MOR-DOR ag 32 | MOR-DOR ag conf inactive | HTR5A ag counter inactive
O=C(N[C@H]1C/C=C\C[C@H](CC(=O)N(CCO)Cc2ccccc2)C(=O)N[C@H](Cc2c[nH]c3ccccc23)COC1=O)OCC1c2ccccc2-c2ccccc21	MOR-DOR ag 29 | MOR-DOR ag conf 35 | HTR5A ag counter inactive
COc1cccc(NC(=O)Nc2ccc3c(c2)N(C)C(=O)CS3)c1	none
Cc1onc(-c2ccc(Cl)cc2)c1-c1ccnc(SCC(=O)Nc2ccc(C(C)C)cc2)n1	MOR-DOR ag 56 | MOR-DOR ag conf inactive | HTR5A ag counter inactive
OCC1(CCc2ccccc2)CCN(Cc2ccccc2Cl)CC1	MOR-DOR ag 55 | MOR-DOR ag conf 86 | HTR5A ag counter inactive
COc1ccc(N2C(=S)N=C(Nc3ccccc3)C23CCCCC3)cc1	MOR-DOR ag 29 | MOR-DOR ag conf inactive | HTR5A ag counter inactive
COCCN1Cc2cc(C(=O)OC)c3c(c2C1=O)c1ccccc1n3S(=O)(=O)c1ccc(C)cc1	none (no result: HTR5A inv ag, OPRM1-OPRD1 inv, HTR5A ag, MOR-DOR ag, MsrA act)
COc1ccc(F)cc1CN1CCN(C(=O)CCC(=O)Nc2nnc(C(C)C)s2)CC1	MOR-DOR ag 25 | MOR-DOR ag conf 25 | HTR5A ag counter inactive
COc1ccc(C(CNC(=O)c2cccc(NS(=O)(=O)c3ccc(Br)cc3)c2)N(C)C)cc1 (stereo not given)	MOR-DOR ag 74 | MOR-DOR ag conf inactive | HTR5A ag counter inactive
CCOC(=O)C1(CC2CC2)CCN(Cc2ccc3cccc(F)c3n2)CC1	MOR-DOR ag 24 | MOR-DOR ag conf 28 | HTR5A ag counter inactive
CC(=O)C1=C(O)C(=O)N(c2cc(C(C)(C)C)on2)C1c1ccc(C(C)C)cc1 (stereo not given)	none (no result: MsrA inhibitor)
COC(=O)c1cc2c(c3c4cc(C)ccc4n(S(=O)(=O)c4ccc(OC)cc4)c13)C(=O)N(Cc1ccccc1)C2	none (no result: HTR5A inv ag, OPRM1-OPRD1 inv, HTR5A ag, MOR-DOR ag, MsrA act)
Cc1ccc(-n2c([S-])c(C(=O)Nc3ccc(OC(F)F)cc3)[n+]3ccc(C(=O)NCCO)cc23)cc1C	MOR-DOR ag 19 | MOR-DOR ag conf inactive | HTR5A ag counter inactive
CCOC(=O)C1(CCOc2ccccc2)CCN(Cc2ccc3c(c2)OCCO3)CC1	MOR-DOR ag 25 | MOR-DOR ag conf 44 | HTR5A ag counter inactive
CCOC(=O)C1(CCOC)CCN(Cc2ccccc2-c2ccco2)CC1	MOR-DOR ag 130 | MOR-DOR ag conf 33 | HTR5A ag counter inactive
O=C(Nc1ncc(Cc2ccc(SC(F)F)cc2)s1)c1ccc(OC(F)F)cc1	MOR-DOR ag 19 | MOR-DOR ag conf inactive | HTR5A ag counter inactive
CCSC1=NCCN1S(=O)(=O)c1ccc(NC(C)=O)cc1	none
CCOC(=O)C1(CCCc2ccccc2)CCN(Cc2cnc(C)s2)CC1	MOR-DOR ag 106 | MOR-DOR ag conf inactive | HTR5A ag counter inactive
Cc1ccc(S(=O)(=O)N(C)c2ccc(OCC(=O)Nc3cc(C(=O)O)ccc3Cl)cc2)cc1	none (no result: HTR5A inv ag, OPRM1-OPRD1 inv, HTR5A ag, MOR-DOR ag, MsrA act)
Oc1oc(-c2ccco2)nc1C=Nc1cccc(Cl)c1	none
O=C1Cc2c([nH]c3ccc([N+](=O)[O-])cc23)-c2ccccc2N1	MOR-DOR ag 22 | MOR-DOR ag conf inactive | HTR5A ag counter inactive

Assay outcomes from PubChem.
